Where “and” joins values, the source holds several entries; their conditions need not be identical. Equal values may be shown once. Results filed as inconclusive are left out. Where a call stands in place of a potency, no number is given. Calls of active or inactive are those of the source. Unless noted, the call rests on the fitted dose curve; in most records, active means well fitted curve in the direction sought with a large enough effect in the repeat runs; inconclusive means weak or mixed curves; inactive means no such curve, though single readings can be large; an effect the other way counts as inactive or inconclusive.
Tests used:
[1] = target: Cytochrome P450 2D6 (Homo sapiens) (UniProt P10635); test: Cytochrome P450 family 2 subfamily D member 6 (CYP2D6) small molecule antagonists: luciferase biochemical (cell-free) qHTS assay (AID 1645840); further: nearly all actives have a fitted effect of over 55% in size; further: potency means the concentration at half of the fitted maximal effect
Cytochrome P450 2D6 (Homo sapiens), sequence (P10635 whole entry, looked up): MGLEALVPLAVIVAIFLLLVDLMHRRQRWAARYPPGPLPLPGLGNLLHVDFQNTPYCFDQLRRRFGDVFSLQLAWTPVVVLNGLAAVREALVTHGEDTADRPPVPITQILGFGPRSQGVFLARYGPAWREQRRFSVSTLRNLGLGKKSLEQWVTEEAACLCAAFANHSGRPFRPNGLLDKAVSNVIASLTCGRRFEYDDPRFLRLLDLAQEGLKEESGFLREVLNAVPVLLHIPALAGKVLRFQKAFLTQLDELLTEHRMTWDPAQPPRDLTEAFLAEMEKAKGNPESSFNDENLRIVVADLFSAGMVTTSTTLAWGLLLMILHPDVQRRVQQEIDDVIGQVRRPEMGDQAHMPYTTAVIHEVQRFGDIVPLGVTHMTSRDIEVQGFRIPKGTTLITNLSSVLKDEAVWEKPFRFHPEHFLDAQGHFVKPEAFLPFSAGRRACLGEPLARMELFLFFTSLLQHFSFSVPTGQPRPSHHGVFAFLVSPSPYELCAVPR
Method in brief: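 P450-Glo luminescent screen: recombinant CYP2D6 enzyme–proluciferin substrate mix preincubated with compound 10 min at room temperature, then NADPH regeneration added for 1 h at room temperature. Detection reagent added for 20 min; luciferin light read as relative luminescence units.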

[2] = target: Cytochrome P450 2C9 (Homo sapiens) (UniProt P11712); test: Cytochrome P450 family 2 subfamily C member 9 (CYP2C9) small molecule antagonists: luciferase biochemical (cell-free) qHTS assay (AID 1645842); further: nearly all actives have a fitted effect of over 55% in size; further: potency means the concentration at half of the fitted maximal effect
Cytochrome P450 2C9 (Homo sapiens), sequence (P11712 whole entry, looked up): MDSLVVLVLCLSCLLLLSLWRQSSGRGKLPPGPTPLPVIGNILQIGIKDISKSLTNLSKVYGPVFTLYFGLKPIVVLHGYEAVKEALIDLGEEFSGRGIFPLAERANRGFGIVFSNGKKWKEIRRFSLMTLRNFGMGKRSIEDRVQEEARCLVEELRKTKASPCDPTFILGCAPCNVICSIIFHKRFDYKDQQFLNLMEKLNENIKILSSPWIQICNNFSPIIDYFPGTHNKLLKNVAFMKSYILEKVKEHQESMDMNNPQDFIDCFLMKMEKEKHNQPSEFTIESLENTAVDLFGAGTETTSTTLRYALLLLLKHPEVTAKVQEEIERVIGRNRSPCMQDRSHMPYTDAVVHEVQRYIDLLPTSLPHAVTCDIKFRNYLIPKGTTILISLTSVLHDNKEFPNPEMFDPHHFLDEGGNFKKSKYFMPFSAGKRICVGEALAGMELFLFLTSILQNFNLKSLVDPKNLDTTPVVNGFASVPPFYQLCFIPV
Method in brief: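 Luminescence, after 20 min with luciferin detection reagent, reflected CYP2C9 turnover during a 1 h NADPH-driven reaction at 37C. Enzyme-substrate mix contained 0.4% bovine serum albumin and was preincubated with compound 10 min at room temperature.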

[3] = Primary qHTS for inhibitors of nuclear receptor binding SET domain protein 2 (NSD2) in an isogenic RCH-ACV NSD2 p.E1099K mutant (9B) (AID 1645876; active means well fitted curve in the direction sought with a large enough effect; an effect the other way counts as inactive or inconclusive; further: nearly all actives have a fitted effect of over 70% in size; further: potency means the concentration at half of the fitted maximal effect)
[4] = A High-Content qHTS Against Drug Library for the Identification of Small Molecules that Inhibit DYT1 Early Onset Primary Dystonia-Associated Cell Pathology (AID 1645839; calls by dose curve; further: series mostly up to about 46 µM)
Method in brief: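 Flp-In T-REx 293 cells with tetracycline-inducible EGFP-delE hTOR1A (WT EGFP-hTOR1A as reference), 800 cells/well; compound added with tetracycline, 48 h at 37 C. Fixed, permeabilized cells imaged; %pathology (punctate TorsinA) primary, cell count counterscreen.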

| SMILES | Potency [1] | Potency [2] | Potency [3] | Potency [4] |
| --- | --- | --- | --- | --- |
| O=C1[C@H](CC[C@H](O)c2ccc(F)cc2)[C@@H](c2ccc(O)cc2)N1c1ccc(F)cc1 | 15.5 µM (active) and 9.52 µM (active) | 6.92 µM (active) and 9.52 µM (active) | 23 µM (active) | – |
| CC(=O)Oc1ccc(C)cc1 | – | inactive | inactive | inactive |
| CC(=O)N[C@@H](CCC(=O)O)C(=O)O | inactive | inactive | inactive | inactive |
| Cc1ccc(O)c([C@H](CCN(C(C)C)C(C)C)c2ccccc2)c1 | 2.45 µM (active) and 2.13 µM (active) | inactive | 21.1 µM (active) | – |
| O=C(Nc1ccc([N+](=O)[O-])cc1)Nc1ccc([N+](=O)[O-])cc1 | – | inactive | inactive | inactive |
| CC(O)Cn1cnc2c1c(=O)n(C)c(=O)n2C (configuration not stated) | – | – | inactive | inactive |
| Cc1ccc2c(Br)cc(Br)c(O)c2n1 | – | inactive | 7.5 µM (active) | – |
| CC(=O)Nc1ccc(CC(=O)O)cc1 | inactive | inactive | inactive | inactive |
| CCN(CC)CCOC(=O)C1(c2ccccc2)CCCC1 | 2.19 µM (active) | inactive | inactive | inactive |
| Nc1ccc(S(=O)(=O)Nc2cnc3ccccc3n2)cc1 | inactive | 15.5 µM (active) | inactive | – |
| CCN(CC)CCOC(=O)C(Cc1cccc2ccccc12)CC1CCCO1 (configuration not stated) | – | inactive | – | inactive |
| O=C(O)c1ccc(S(=O)(=O)N(Cl)Cl)cc1 | inactive | inactive | inactive | inactive |
| CCCCCCCCCCC[C@@H](C[C@@H]1OC(=O)[C@H]1CCCCCC)OC(=O)[C@H](CC(C)C)NC=O | inactive | 2.75 µM (active) | inactive | – |
| CCCCNC(=O)NS(=O)(=O)c1ccc(N)cc1 | inactive | inactive | inactive | inactive |
| CC(C)Nc1cccnc1N1CCN(C(=O)c2cc3cc(NS(C)(=O)=O)ccc3[nH]2)CC1 | – | 1.95 µM (active) | – | inactive |
| CCCCCCCCCCCCOCCOCCOCCOCCOCCOCCOCCOCCOCCO | 12.3 µM (active) | 21.9 µM (active) | – | – |
| Oc1ccc(Cl)cc1Cc1cc(Cl)ccc1O | 27.5 µM (active) | – | – | – |
| C[N+]12CCC(CC1)C(OC(=O)C(O)(c1ccccc1)c1ccccc1)C2 (configuration not stated) | 15.5 µM (active) | inactive | inactive | inactive |
| CCCCCCCCOc1ccc(C(=O)c2ccccc2)c(O)c1 | inactive | inactive | inactive | inactive |

From PubChem BioAssay (NCATS)
